{"source": "PubChem BioAssay AID504332", "about": "(National Center for Advancing Translational Sciences (NCATS), 2011)", "note": "About 31,000 (8.9%) of roughly 350,000 compounds were called active. A call without a number means that no potency is given here. Roughly 15% stayed inconclusive and do not appear here. This is one part of a sample in which actives are shown more often than they occur. The call rests on the fitted dose curve; in most records, active means well fitted inhibition curve with a large enough effect; inconclusive means small, poorly fitted or top-dose-only effect; inactive means no such curve, though single readings can be large or run the other way. Potency means the concentration at half of the fitted maximal effect."}
{"target": "Histone-lysine N-methyltransferase EHMT2 (Homo sapiens) (UniProt Q96KQ7)", "sequence (Q96KQ7 913-1193 limits assumed)": "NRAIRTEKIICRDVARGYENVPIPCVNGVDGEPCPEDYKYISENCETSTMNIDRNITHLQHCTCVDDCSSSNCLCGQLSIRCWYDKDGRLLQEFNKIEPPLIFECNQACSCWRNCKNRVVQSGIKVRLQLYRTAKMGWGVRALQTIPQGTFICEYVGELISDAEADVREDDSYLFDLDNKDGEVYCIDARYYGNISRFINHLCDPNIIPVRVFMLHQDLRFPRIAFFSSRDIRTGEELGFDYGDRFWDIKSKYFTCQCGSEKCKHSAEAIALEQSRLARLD", "assay": "qHTS Assay for Inhibitors of Histone Lysine Methyltransferase G9a; further: nearly all actives have a fitted effect of over 75% in size", "conditions": "G9a H3K9 monomethylation, AlphaScreen, 2 h; series mostly up to 59 µM", "outline": "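Using a bead-based AlphaScreen, monomethylated H3K9 product from 2 h room-temperature reactions (G9a 20 nM, peptide 500 nM, SAM 20 uM) was detected with 0.5 ug/mL rabbit anti-H3K9me1 antibody.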"}
{"smiles": "O=C(Cc1ccc(F)cc1)N/N=C/c1ccc2c(c1)OCO2", "activity, negative = inhibition": "17.5% [at 102 µM] (inactive)"}
{"smiles": "CCCCOC(=O)Cn1c(=O)n(CC(=O)OCCCC)c2cc(C)ccc21", "activity, negative = inhibition": "75.8% [at 102 µM] (inactive)"}
{"smiles": "COc1ccc(CNC(=O)C(C)n2nc(C)c3c(C)n(-c4ccccc4)nc3c2=O)c(OC)c1", "note": "(centres undefined)", "Potency": "inactive"}
{"smiles": "COc1ccccc1N1CCN(C(=O)C2CCN(S(=O)(=O)c3c(C)noc3/C=C/c3ccc(C)cc3)CC2)CC1", "Potency": "inactive"}
{"smiles": "O=C(CSc1nnc(-c2ccc(NS(=O)(=O)c3ccccc3)cc2)o1)NCC1CCCO1", "note": "(centres undefined)", "Potency": "inactive"}
{"smiles": "Fc1ccccc1/C=C1\\CCCC2=C1Nc1ncnn1C2c1ccccc1F", "note": "(centres undefined)", "Potency": "35.5 µM (active)"}
{"smiles": "COc1cccc(Cn2c(SCc3ccc(C(=O)N4CCC(C)CC4)cc3)nc3ccncc32)c1", "Potency": "1.78 µM (active)"}
{"smiles": "CCOC(=O)C1CCN(C(=O)CSc2c3c(nc4ccc(Cl)cc24)CCCC3)CC1", "Potency": "inactive"}
{"smiles": "CCN(CC(=O)Nc1c(F)cccc1F)C(=O)C1CCC1", "activity, negative = inhibition": "-3.45% [at 102 µM] (inactive)"}
{"smiles": "CC(=O)c1c(C)[nH]c(C(=O)OCC(=O)Nc2c(C)n(C)n(-c3ccccc3)c2=O)c1C", "activity, negative = inhibition": "-2.75% [at 102 µM] (inactive)"}
{"smiles": "CCOC(=O)Cn1c(CN(Cc2ccccc2)Cc2ccccc2)nc2c1c(=O)[nH]c(=O)n2C", "Potency": "inactive"}
{"smiles": "COc1ccc(NC(=O)CCC(=O)Nc2nnc(C3CCCCC3)s2)cc1", "Potency": "inactive"}
{"smiles": "CCCCN(CCCC)CCCNC(=O)CN1C(=O)COc2ccc(S(=O)(=O)N3CCC(C)CC3)cc21", "activity, negative = inhibition": "56.2% [at 102 µM] (inactive)"}
{"smiles": "COc1cc(-c2cc3n(C)c(C)c(CCC(=O)Nc4ccc(F)cc4)c(=O)n3n2)cc(OC)c1OC", "Potency": "inactive"}
{"smiles": "COc1ccc(-c2cn[nH]c2-c2ccc(OC)cc2)cc1", "Potency": "inactive"}
{"smiles": "COc1ccc(C(=O)N2CCN(c3ncccn3)CC2)cc1S(=O)(=O)N1CCOCC1", "activity, negative = inhibition": "10.4% [at 12.7 µM] (inactive)"}
{"smiles": "COc1ccccc1-n1cn[nH]c1=S", "activity, negative = inhibition": "-42.9% [at 12.7 µM] (inactive)"}
{"smiles": "O=C1c2cccc3cc(Br)cc(c23)C(=O)N1Nc1ccccc1", "Potency": "inactive"}
{"smiles": "Cc1[nH]c2ccccc2c1/C=C(/C#N)C(=O)NC(C)C", "Potency": "inactive"}
{"smiles": "Cc1ccc(NC(=S)N2CCN(c3ncccn3)CC2)cc1C", "Potency": "inactive"}
{"smiles": "CNCC(O)CN1CCN(c2ccccc2OC)CC1", "note": "(centres undefined)", "Potency": "50.1 µM (active)"}
{"smiles": "COc1ccc(NC(=O)C2=CC(c3ccc(OC)c(OC)c3)=NS(=O)(=O)N2C)cc1", "activity, negative = inhibition": "-137% [at 102 µM] (inactive)"}
{"smiles": "Cc1ccc2nc(-c3ccc(Br)cc3)cn2c1", "activity, negative = inhibition": "-9% [at 102 µM] (inactive)"}
{"smiles": "Cc1cccc(-n2ncc(C(=O)N3CCN(c4ccc(Cl)cc4)CC3)c2C2CCN(C(=O)OC(C)(C)C)CC2)c1", "Potency": "inactive"}
{"smiles": "COc1ccccc1CCC(=O)NNC(=O)c1ccncc1", "Potency": "inactive"}
{"smiles": "COc1ccc(S(=O)(=O)N2CCOCC2)cc1NC(=O)CSc1ncnc2ccccc12", "activity, negative = inhibition": "-0.39% [at 102 µM] (inactive)"}
{"smiles": "CCN(CC(=O)Nc1cc(Cl)ccc1C)C(=O)CSCc1ccc(C)cc1", "activity, negative = inhibition": "-2.36% [at 2.33 µM] (inactive)"}
{"smiles": "O=C(NCc1ccccc1)C(c1ccco1)N(C(=O)c1csnn1)c1ccccc1F", "note": "(centres undefined)", "Potency": "inactive"}
{"smiles": "Cc1ccccc1NC(=O)Cn1c(=O)n(CCc2ccccc2)c(=O)c2ccccc21", "Potency": "inactive"}
{"smiles": "CCc1nn(CCCC(=O)NCc2ccc(C)cc2)c(=O)c2cc3occc3n12", "Potency": "inactive"}
{"smiles": "Cc1cc(Oc2ccc(Cl)cc2)nc(SCC(=O)c2ccccc2)n1", "Potency": "inactive"}
{"smiles": "O=C(COc1coc(CN2CCN(c3ccccc3)CC2)cc1=O)Nc1ccccc1F", "activity, negative = inhibition": "-28.5% [at 102 µM] (inactive)"}
{"smiles": "CCOC(=O)CNC(=O)CSc1nnc(-c2cccc(OC)c2)n1CC", "Potency": "50.1 µM (active)"}
{"smiles": "CCOC(=O)c1c(NC(=O)/C(C#N)=C/c2ccccc2)sc2c1CCC2", "Potency": "inactive"}
{"smiles": "Cc1ccc(OCCCCN2CCCCC2)c(Br)c1", "Potency": "11.2 µM (active)"}
{"smiles": "CCOC(=O)c1c(CNCc2ccccc2F)c2sc(C)cc2n1C", "activity, negative = inhibition": "12% [at 12.7 µM] (inactive)"}
{"smiles": "Cc1cc2c(=O)n(CC(=O)NCC(=O)Nc3ccc(C(C)C)cc3)cnc2s1", "Potency": "inactive"}
{"smiles": "COc1ccc(CCNS(=O)(=O)c2cc(-c3cc(C)no3)ccc2C)cc1OC", "Potency": "inactive"}
{"smiles": "O=C(OCc1ccc([N+](=O)[O-])cc1)c1ccccn1", "Potency": "inactive"}
{"smiles": "Cc1ccc2nc(SC(C)C(=O)NCc3ccco3)[nH]c2c1", "note": "(centres undefined)", "Potency": "39.8 µM (active)"}
{"smiles": "COc1ccc(OC)c(CCNC(=O)CCn2ccc3cc(S(=O)(=O)N4CCCC4)ccc32)c1", "Potency": "inactive"}
{"smiles": "CCc1ccc(NC(=O)CCCc2nnc3n(CCCOC)c(=O)c4sccc4n23)cc1", "Potency": "inactive"}
{"smiles": "COc1ccc(-c2cn3c(n2)sc2cc(C(=O)Nc4ccc(F)cc4)ccc23)cc1", "Potency": "inactive"}
{"smiles": "Cc1cccn2c(=O)nc(SCC(=O)NCc3ccccc3Cl)nc12", "Potency": "inactive"}
{"smiles": "COc1ccc(C2=NN(c3nc4ccccc4s3)C(=O)C2)cc1", "Potency": "inactive"}
{"smiles": "Cc1c(CNC2CCCCC2)c(C(=O)O)c(C)n1Cc1cccc(Cl)c1", "Potency": "inactive"}
{"smiles": "Cc1cccc(C(=O)NC(=S)N(C)C2CCCCC2)c1", "Potency": "inactive"}
{"smiles": "CN(Cc1cccc2ncccc12)C(=O)CC1C(=O)NCCN1Cc1ccc(F)cc1", "note": "(centres undefined)", "Potency": "44.7 µM (active)"}
{"smiles": "Oc1ccccc1CN1CCN(C(c2ccccc2)c2ccccc2)CC1", "Potency": "28.2 µM (active)"}
{"smiles": "CN(C)c1ccc(/C=N/NC(=O)C(O)c2ccc(Br)cc2)cc1", "note": "(centres undefined)", "Potency": "inactive"}
{"smiles": "COc1ccc(-n2cnc3cc(C(=O)NC4CCCC4)ccc32)cc1", "Potency": "inactive"}
{"smiles": "Cc1nc(SCCOc2ccc(Cl)cc2)[nH]c(=O)c1Cc1ccccc1", "Potency": "inactive"}
{"smiles": "CCCCC(CC)CNC(=O)C(=O)C1C(=O)Nc2ccccc21", "note": "(centres undefined)", "Potency": "44.7 µM (active)"}
{"smiles": "COc1ccc(C2CC(c3ccc(C)cc3)Nc3nc(N)nn32)cc1", "note": "(centres undefined)", "Potency": "inactive"}
{"smiles": "COc1ccc(OCc2ccc(-c3nc(C#N)c(N4CCN(c5ccccc5)CC4)o3)o2)cc1", "Potency": "inactive"}
{"smiles": "Cc1cnc(C(=O)N2CCCC(C(=O)c3ccc(C(F)(F)F)cc3)C2)cn1", "note": "(centres undefined)", "Potency": "22.4 µM (active)"}
{"smiles": "O=C(O)CCCn1c(=O)c2cccn2c2ccc(F)cc21", "Potency": "inactive"}
{"smiles": "CC(C)Cc1nnc(NC(=O)CCc2ccccc2)s1", "Potency": "35.5 µM (active)"}
{"smiles": "COC(=O)C1CCN(C(=O)c2ccc3oc(Cc4ccc(Cl)cc4)nc3c2)CC1", "Potency": "inactive"}
{"smiles": "O=C(CSc1ncc(CO)n1Cc1ccc(F)cc1)NCc1ccco1", "Potency": "inactive"}
{"smiles": "O=C(OCC(=O)N1CCCC1=O)c1cc(S(=O)(=O)N2CCOCC2)ccc1Cl", "Potency": "inactive"}
{"smiles": "CCOc1ccc(CN2CCN(Cc3c[nH]c4ccccc34)CC2)cc1", "activity, negative = inhibition": "25.4% [at 2.33 µM] (inactive)"}
{"smiles": "Cn1c(=O)[nH]c(=O)c2c1nc(N1CCN(C(c3ccccc3)c3ccccc3)CC1)n2CCO", "Potency": "inactive"}
{"smiles": "O=C(NCc1ccccc1)c1ccc2c(c1)nc1n2CCCCC1", "Potency": "inactive"}
{"smiles": "Cc1cc([N+](=O)[O-])nn1Cc1ccc(F)cc1", "Potency": "inactive"}
{"smiles": "CCn1cc(CN2CCC(n3nccc3NC(=O)CCCc3ccccc3)CC2)c(C)n1", "activity, negative = inhibition": "20.1% [at 102 µM] (inactive)"}
{"smiles": "Cc1ccc(N2CC(NC(=O)Cc3cccs3)CC2=O)cc1", "note": "(centres undefined)", "Potency": "inactive"}
{"smiles": "CN(C)[C@@H]1C(=O)C(C(N)=O)=C(O)[C@@]2(O)C(=O)C3=C(O)c4c(O)ccc(Cl)c4[C@@H](O)[C@H]3C[C@@H]12", "Potency": "7.94 µM (active)"}
{"smiles": "Cc1ccc(Nc2nc(N)nc(CN3CCN(Cc4ccccc4)CC3)n2)cc1Cl", "Potency": "50.1 µM (active)"}
{"smiles": "Cc1cc2nc(NC(=O)c3ccc(S(=O)(=O)N4CCOCC4)cc3)sc2cc1C", "Potency": "inactive"}
{"smiles": "COc1cccc(/C=N\\NC(=O)C2=NNC(=O)C2C)c1O", "note": "(centres undefined)", "Potency": "inactive"}
{"smiles": "CCN(CC)CCNC(=O)Cn1ncc2c3ccccc3n(Cc3ccccc3C)c2c1=O", "Potency": "inactive"}
{"smiles": "COC(=O)C1(C)NC(c2ccc(F)cc2)C2C(=O)N(c3ccccc3)C(=O)C21", "note": "(centres undefined)", "Potency": "inactive"}
{"smiles": "CCn1c2ccccc2c2cc(NC(=O)COc3ccc(C)cc3C)ccc21", "Potency": "inactive"}
{"smiles": "CN1/C(=c2/s/c(=C3/C(=O)N(c4ccccc4)NC3=Nc3ccccc3)n(C)c2=O)C(C)(C)c2ccccc21", "Potency": "10 µM (active)"}
{"smiles": "CCN(CC(=O)Nc1cccc(S(N)(=O)=O)c1)Cc1nc2ccccc2c(=O)[nH]1", "Potency": "inactive"}
{"smiles": "CCOc1ccccc1NC(=O)C1CCC(CNc2c(N3CCOCC3)c(=O)c2=O)CC1", "note": "(centres undefined)", "Potency": "inactive"}
{"smiles": "CCCc1[nH]nc2c1C(C1CC=CCC1)C(C#N)=C(N)O2", "note": "(centres undefined)", "activity, negative = inhibition": "11.7% [at 102 µM] (inactive)"}
{"smiles": "Clc1c(OCCCn2ccnc2)ccc2ccccc12", "Potency": "79.4 µM (active)"}
{"smiles": "C#CCNc1ccc(C(=O)OCC)cc1", "Potency": "inactive"}
{"smiles": "CC1CCN(C(=S)c2cccc(O)c2)CC1", "Potency": "14.1 µM (active)"}
{"smiles": "COc1ccc(OC(C)C(=O)NCCc2nc3ccccc3[nH]2)cc1", "note": "(centres undefined)", "Potency": "inactive"}
{"smiles": "Cc1ccc(CCCOC(=O)C[N+]2(C)CCCC2)cc1", "Potency": "15.8 µM (active)"}
{"smiles": "CC(C)(C)N(CC#CCC(O)(c1ccccc1)C1CCCC1)CCO", "note": "(centres undefined)", "Potency": "10 µM (active)"}
{"smiles": "CCc1nc(N2CCN(c3nc(C)cc(C)n3)CC2)c2oc3ccccc3c2n1", "activity, negative = inhibition": "2.59% [at 2.33 µM] (inactive)"}
{"smiles": "COC(=O)c1ccccc1NC(=O)c1cncc(Br)c1", "Potency": "inactive"}
{"smiles": "CCC(=O)N1CCc2cc(S(=O)(=O)NC(C(=O)NCCc3ccc(C)cc3)C(C)C)ccc21", "note": "(centres undefined)", "Potency": "inactive"}
{"smiles": "O=C(CC(n1cncn1)C(Cl)(Cl)Cl)c1ccc([N+](=O)[O-])cc1", "note": "(centres undefined)", "Potency": "10 µM (active)"}
{"smiles": "C/C=C/c1ccc(OCC(O)CN2CCCCCCC2)c(OC)c1", "note": "(centres undefined)", "Potency": "20 µM (active)"}
{"smiles": "CCOc1cccc2cc(C(=O)OCC(=O)Nc3c(C)cccc3CC)c(=O)oc12", "Potency": "44.7 µM (active)"}
{"smiles": "Cc1ccc(NC(=O)Cn2nnc3sc4c(c3c2=O)CCC(C)C4)cc1", "note": "(centres undefined)", "Potency": "inactive"}
{"smiles": "CC1CCN(S(=O)(=O)c2ccc3c(c2)N(CC(=O)NCCc2ccccc2)C(=O)CO3)CC1", "Potency": "inactive"}
{"smiles": "CCOC(=O)c1ccc(NC(=O)Cc2cccs2)cc1", "activity, negative = inhibition": "23% [at 102 µM] (inactive)"}
{"smiles": "COc1ccc(C(=O)Nc2nonc2-c2ccc(OC)c(OC)c2)cc1Cl", "Potency": "inactive"}
